We go through 7 compounds from PubChem BioAssay (EPA / NIEHS).

Structures are written as SMILES. Results filed as inconclusive are left out. Calls of active or inactive are those of the source. Rule for the calls, unless noted: active = hit-call score of the fitted dose curve at least 0.9, where 1 is the maximum; inactive = score below 0.9.

The nature of experiment [1]: BSK_BT_PBMCCytotoxicity: PBMC Cytotoxicity Assessment in the BioMAP Diversity Plus: BT Assay (AID 2284225).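 Note: PBMC viability measured by Alamar Blue dye reduction fluorescence.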 The following applies: primary human B cells with PBMC. In a few lines: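 Primary human co-culture of B cells and PBMC, pre-dosed 1 h then activated with SEB and TSST-1. Cytotoxicity is taken from Alamar Blue dye reduction, added for 6 h at the end of a 90 h incubation.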

Read-out in experiment [2]: Secreted IgG (sIgG), gene 3500
Kind of experiment: BSK_BT_sIgG: BioMAP Diversity Plus: BT Assay for Secreted IgG (sIgG) Biomarker Activity (AID 2284226). The following applies: primary human B cells with PBMC. In a few lines: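 In this multiplexed co-culture system, ELISA quantifies sIgG 24 h post-treatment. Endpoint analysis uses positive fitting direction, DMSO negative control.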

A short description of experiment [3]: BSK_BT_Bcell_Proliferation: Viability Assessment in the BioMAP Diversity Plus: BT Assay for B cell Proliferation (AID 2284227). The following applies: primary human B cells with PBMC. The essentials: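 Read-out is absorbance at 560 nm from sulforhodamine B staining of total protein, reflecting relative cell numbers in a human B cell and PBMC co-culture after 72 h of chemical exposure. Values were referenced to DMSO.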

Read-out in experiment [4]: Interleukin 6 (IL6), IL6 (gene 3569)
Kind of experiment: BSK_BT_xIL6: BioMAP Diversity Plus: BT Assay for Interleukin 6 (IL6) Biomarker Activity (AID 2284228). The settings on record: primary human B cells with PBMC. In a few lines:
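Chemical added to human B cell/PBMC co-culture → 24 h → supernatant IL-6 by Luminex xMAP → fit vs DMSO baseline, upward direction.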

Read-out in experiment [5]: Tumor necrosis factor (Homo sapiens) (UniProt P01375)
Kind of experiment: BSK_BT_xTNFa: BioMAP Diversity Plus: BT Assay for Tumor necrosis factor alpha (TNF-alpha) Biomarker Activity (AID 2284230). The settings on record: primary human B cells with PBMC. In a few lines: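 Human primary co-culture of B cells and peripheral blood mononuclear cells; TNF-alpha in supernatant, 24 h post-dose, Luminex multiplex; DMSO = baseline.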

Read-out in experiment [6]: Collagen I, COL1A1 (gene 1277)
Kind of experiment: BSK_MyoF_CollagenI: BioMAP Diversity Plus: MyoF Assay for Collagen I Biomarker Activity (AID 2284238). The following applies: primary human lung fibroblasts. In a few lines: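 Multiplexed primary human lung fibroblast system; Collagen I measured by ELISA at 24 h post-dose. Increases are referenced to DMSO.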

Read-out in experiment [7]: Collagen III, COL3A1 (gene 1281)
Kind of experiment: BSK_MyoF_CollagenIII: BioMAP Diversity Plus: MyoF Assay for Collagen III Biomarker Activity (AID 2284239). The settings on record: primary human lung fibroblasts. The essentials:
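Compounds are added to primary human lung fibroblasts and left for 24 hours. Collagen III is then quantified by ELISA. Analysis takes DMSO as baseline and fits increases in signal.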

Read-out in experiment [8]: Interleukin 17F (IL17F), IL17F (gene 112744)
Kind of experiment: BSK_BT_xIL17F: BioMAP Diversity Plus: BT Assay for Interleukin 17F (IL17F) Biomarker Activity (AID 2284243). The following applies: primary human B cells with PBMC. In a few lines:
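Measures secreted IL-17F from a human B cell plus PBMC co-culture at 24 h post-dose by Luminex xMAP, with DMSO defining baseline activity.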

Read-out in experiment [9]: Actin alpha 1 (ACTA1), ACTA1 (gene 58)
Kind of experiment: BSK_MyoF_ACTA1: BioMAP Diversity Plus: MyoF Assay for Actin alpha 1 (ACTA1) Biomarker Activity (AID 2284244). The settings on record: primary human lung fibroblasts. In a few lines: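 MyoF fibroblast system (human lung); a-SMA quantified via ELISA at 24 h; DMSO-normalised, gain-of-signal endpoint.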

Read-out in experiment [10]: Interleukin 2 (IL2), IL2 (gene 3558)
Kind of experiment: BSK_BT_xIL2: BioMAP Diversity Plus: BT Assay for Interleukin 2 (IL2) Biomarker Activity (AID 2284245). The following applies: primary human B cells with PBMC. In a few lines: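 Co-cultures of primary human B cells and PBMC are treated with chemical and sampled at 24 h. IL-2 secretion is quantified by Luminex xMAP, with DMSO-treated wells as baseline.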

Read-out in experiment [11]: Collagen IV, COL4A1 (gene 1282)
Kind of experiment: BSK_MyoF_CollagenIV: BioMAP Diversity Plus: MyoF Assay for Collagen IV Biomarker Activity (AID 2284247). The following applies: primary human lung fibroblasts. The essentials:
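Lung fibroblasts (human primary) treated with chemicals were assayed after 24 h for Collagen IV using an ELISA, with DMSO serving as negative control and baseline for a positive-direction fit.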

Read-out in experiment [12]: Monokine induced gamma interferon (MIG), CXCL9 (gene 4283)
Kind of experiment: BSK_KF3CT_MIG: BioMAP Diversity Plus: KF3CT Assay for Monokine induced gamma interferon (MIG) Biomarker Activity (AID 2284248). The following applies: primary human keratinocytes with fibroblasts. In a few lines:
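The assay uses a co-culture of human keratinocytes and foreskin fibroblasts. Measurement occurs 24 hours after dosing, with MIG detected by ELISA and the DMSO control as baseline.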

Read-out in experiment [13]: Vascular cell adhesion molecule 1 (VCAM1), VCAM1 (gene 7412)
Kind of experiment: BSK_BF4T_VCAM1: BioMAP Diversity Plus: BF4T Assay for Vascular cell adhesion molecule 1 (VCAM1) Biomarker Activity (AID 2284249). The settings on record: primary human bronchial epithelial cells with fibroblasts. The essentials: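 Cell-surface VCAM-1 quantified by ELISA after 24 h chemical exposure of human bronchial epithelial/dermal fibroblast co-cultures, with SRB staining in parallel wells for cytotoxicity; DMSO baseline, positive-direction fitting.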

Read-out in experiment [14]: Basic fibroblast growth factor (bFGF), FGF2 (gene 2247)
Kind of experiment: BSK_MyoF_bFGF: BioMAP Diversity Plus: MyoF Assay for Basic fibroblast growth factor (bFGF) Biomarker Activity (AID 2284246). The following applies: primary human lung fibroblasts. The essentials: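 Fibroblasts from human lung, 24 h dosing. bFGF by ELISA; gain of signal over DMSO.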

Read-out in experiment [15]: Vascular cell adhesion molecule 1 (VCAM1), VCAM1 (gene 7412)
Kind of experiment: BSK_MyoF_VCAM1: BioMAP Diversity Plus: MyoF Assay for Vascular cell adhesion molecule 1 (VCAM1) Biomarker Activity (AID 2284231). The following applies: primary human lung fibroblasts. In a few lines:
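Steps: fibroblasts from human lung exposed to compound; biomarker quantified by ELISA at 24 h; values analysed for upward change over the DMSO baseline.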

The nature of experiment [16]: CCTE_Mundy_HCI_hNP1_Casp3_7: CCTE's Caspase-Glo 3/7 Assay in human neuroprogenitor cells for Apoptosis, Mundy Lab (AID 2284240). In a few lines:
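Neuroepithelial-lineage stem cells from WA09 embryonic cells were treated with chemicals after 40–44 h of culture. Twenty-four hours later, caspase-3/7 activation was detected luminescently after a 30 min room-temperature reagent step, with DMSO as baseline.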

Experiment [17] is described as follows: CCTE_Mundy_HCI_hNP1_CellTiter: CCTE's Cell Titer-Glo 2 Assay in human neuroprogenitor cells for Viability, Mundy Lab (AID 2284241; active = hit-call score of the fitted dose curve at least 0.9, where 1 is the maximum). The essentials:
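Measures ATP content in human neural progenitors derived from WA09 embryonic cells. Read-out at 26.5 hours after dosing, with DMSO serving as the negative control and baseline.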

Chain of Tumor necrosis factor (Homo sapiens) (P01375 whole entry, looked up): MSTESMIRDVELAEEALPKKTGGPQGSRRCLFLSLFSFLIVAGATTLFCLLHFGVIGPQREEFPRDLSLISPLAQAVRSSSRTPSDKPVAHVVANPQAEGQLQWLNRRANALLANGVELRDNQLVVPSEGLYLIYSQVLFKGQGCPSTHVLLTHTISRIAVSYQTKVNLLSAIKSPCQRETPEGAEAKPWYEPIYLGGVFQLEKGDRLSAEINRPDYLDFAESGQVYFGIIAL

In the case of `FC(F)(F)C(F)(F)C(F)(F)CC1CO1` (configuration not stated), the result in [1], in experiment [2], in [3], in experiment [4], in experiment [5] and in experiment [6] was inactive. Besides, the outcome in [7], in [8], in experiment [9], in [10], in [11] and in experiment [12] was inactive. In addition, the result in [13] was inactive.
In the case of `Cc1ccc(O)c(-n2nc3ccccc3n2)c1`, the result in experiment [1], in experiment [2], in experiment [3], in [4], in experiment [5] and in [6] was inactive. Moreover, the result in experiment [7], in [8], in experiment [9], in [10], in [14] and in [11] was inactive.
Turning to `O=C(O)CCC(F)(F)C(F)(F)C(F)(F)F`, the result in experiment [1], in experiment [2], in [3], in [4], in [5] and in experiment [15] was inactive. Moreover, the result in experiment [6], in [7], in experiment [16], in experiment [17], in experiment [8] and in experiment [9] was inactive. Further, the result in experiment [10], in experiment [14], in experiment [11], in experiment [12] and in experiment [13] was inactive.
In the case of `OCC(O)CC(F)(F)C(F)(F)C(F)(F)C(F)(F)C(F)(F)C(F)(F)C(F)(F)C(F)(F)F` (configuration not stated), the result in [1], in experiment [2], in [3], in experiment [4], in experiment [5] and in experiment [6] was inactive. The result in experiment [7], in experiment [8], in experiment [9], in experiment [10], in [14] and in experiment [11] was inactive. For the same compound, the outcome in experiment [12] and in experiment [13] was inactive.
Regarding `CCOC(C=C(C)CCC=C(C)C)OCC`, the outcome in [1], in experiment [2], in [3], in [4], in experiment [5] and in experiment [8] was inactive. The result in experiment [10] and in [11] was inactive. The AC50 in experiment [6] was 30 µM (active); in experiment [7], 20 µM (active); in experiment [9] it was 7.77 µM (active); in [14], 30.7 µM (active).
In the case of `NCC(F)(F)C(F)(F)C(F)(F)C(F)(F)C(F)(F)C(F)(F)C(F)(F)C(F)(F)F`, the outcome in experiment [1], in experiment [2], in [3], in [4], in [5] and in [6] was inactive. Further, the result in [7], in experiment [8], in experiment [9], in experiment [10], in experiment [11] and in experiment [12] was inactive. Further, in experiment [13], the result was inactive.
As to `O=C(c1ccccc1)c1ccc(O)cc1O`, the result in experiment [1], in [2], in experiment [3], in experiment [4], in [5] and in [6] was inactive. The outcome in experiment [7], in [8], in experiment [9], in experiment [10] and in [11] was inactive.
